# Measured values from the supplement of paper PMC12808144.
# How the values were obtained:
# [1] = tested on: Mel-DCC-11; test: cell viability relative to DMSO control (fraction of DMSO control); higher = less cytotoxic, active = 0.5 or less; conditions: 1 µM; 120 h
# How it was run: (§1)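 Three cell types were screened against 315 approved anti-cancer drugs from TargetMol, acoustically pre-spotted in 384-well plates at 1 µM in duplicate over 120 h: NHEM-hTERT immortalized melanocytes (2500/well), patient-derived Mel-DCC-11 and its resistant subline Mel-DCC-11-R (both 1500/well), all in 40 µl per well. The subline was tested alone and with 8 µM of its selecting drug. Viability, measured by luminescence, was normalised to vehicle controls and averaged across duplicates, with ATPlite 1step as the readout.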
# [2] = tested on: NHEM-hTERT; test: as above; conditions: 1 µM; 120 h
# How it was run: as §1
# [3] = tested on: Mel-DCC-11-R; test: cell viability relative to DMSO control (fraction of DMSO control); higher = less cytotoxic, active = 0.8 or less; conditions: 1 µM, 120 h
# How it was run: as §1
SMILES,cell viability [1],cell viability [2],cell viability ([3]; vemurafenib co-treatment 0 µM),cell viability ([3]; vemurafenib co-treatment 8 µM)
CC(C)(O)CNc1nc(Nc2ccnc(C(F)(F)F)c2)nc(-c2cccc(C(F)(F)F)n2)n1 [Enasidenib],0.875 (inactive),1.09 (inactive),1.3 (inactive),0.834 (inactive)
CN1CCN(c2ccc3nc(-c4c(N)c5c(F)cccc5[nH]c4=O)[nH]c3c2)CC1 [Dovitinib],1.11 (inactive),0.972 (inactive),1.05 (inactive),1.08 (inactive)
CC(C)C[C@H](NC(=O)[C@@H](O)[C@H](N)Cc1ccccc1)C(=O)O [Ubenimex],0.792 (inactive),0.944 (inactive),1.12 (inactive),0.942 (inactive)
C=C1CC[C@H](O)C/C1=C/C=C1\CCC[C@]2(C)[C@@H]([C@H](C)/C=C/[C@H](C)C(C)C)CC[C@@H]12 [Vitamin D2],1.13 (inactive),0.998 (inactive),1 (inactive),1.16 (inactive)
Cc1[nH]c2ccccc2c1CCNCc1ccc(/C=C/C(=O)NO)cc1 [Panobinostat],–,0.339 (active),–,–
CNCc1ccc(-c2[nH]c3cc(F)cc4c3c2CCNC4=O)cc1.O=P(O)(O)O [Rucaparib Phosphate],1.1 (inactive),0.996 (inactive),0.916 (inactive),1.11 (inactive)
CC(=O)Nc1cccc(-n2c(=O)n(C3CC3)c(=O)c3c(Nc4ccc(I)cc4F)n(C)c(=O)c(C)c32)c1 [Trametinib],0.0655 (active),0.453 (active),0.206 (active),0.165 (active)
Nc1c2ccccc2nc2ccccc12 [Aminacrine],1.43 (inactive),0.915 (inactive),1.26 (inactive),1.2 (inactive)
COc1ccc(-c2cc(=S)ss2)cc1 [Anethole trithione],–,1.05 (inactive),–,–
Nc1nc(=O)c2c(CCc3ccc(C(=O)N[C@@H](CCC(=O)O)C(=O)O)cc3)c[nH]c2[nH]1 [Pemetrexed acid],–,1.19 (inactive),1.22 (inactive),0.964 (inactive)
Cc1c(C)c2c(c(C)c1O)CCC(C)(COc1ccc(CC3SC(=O)NC3=O)cc1)O2 (centres undefined) [Troglitazone],–,1.05 (inactive),1.01 (inactive),1.12 (inactive)
C[C@@H]1C[C@H]2[C@@H]3CCC4=CC(=O)C=C[C@]4(C)[C@@]3(F)[C@@H](O)C[C@]2(C)[C@@]1(O)C(=O)COP(=O)([O-])[O-].[Na+].[Na+] [Dexamethasone Sodium Phosphate],–,1.2 (inactive),1.16 (inactive),0.927 (inactive)
NC1CCCCC1N.O=C([O-])C(=O)[O-].[Pt+2] (centres undefined) [Oxaliplatin],–,1.05 (inactive),1.01 (inactive),1.12 (inactive)
Cn1cnc2c(F)c(Nc3ccc(Br)cc3F)c(C(=O)NOCCO)cc21 [Binimetinib],–,0.934 (inactive),0.664 (active),0.406 (active)
COc1cc2nccc(Oc3ccc(NC(=O)NC4CC4)c(Cl)c3)c2cc1C(N)=O [Lenvatinib],–,0.784 (inactive),1.03 (inactive),1.17 (inactive)
CN(N=O)C(=O)N[C@@H]1[C@@H](O)[C@H](O)[C@@H](CO)O[C@@H]1O [Streptozocin],–,1.11 (inactive),0.976 (inactive),1.1 (inactive)
O=c1[nH]c(=O)n([C@H]2C[C@H](O)[C@@H](CO)O2)cc1/C=C/Br [Brivudine],–,1.08 (inactive),0.809 (inactive),1.12 (inactive)
CC(=O)O[C@@]12CO[C@@H]1C[C@H](O)[C@@]1(C)C(=O)[C@H](O)C3=C(C)[C@@H](OC(=O)[C@H](O)[C@@H](NC(=O)OC(C)(C)C)c4ccccc4)C[C@@](O)([C@@H](OC(=O)c4ccccc4)[C@H]21)C3(C)C [Docetaxel],–,0.707 (inactive),1.07 (inactive),0.609 (active)
COc1cc([C@H]2Oc3cc([C@H]4Oc5cc(O)cc(O)c5C(=O)[C@@H]4O)ccc3O[C@@H]2CO)ccc1O [Silibinin],–,0.948 (inactive),0.799 (active),0.914 (inactive)
O=C1CCC(N2C(=O)c3ccccc3C2=O)C(=O)N1 (centres undefined) [Thalidomide],–,1.1 (inactive),0.897 (inactive),0.589 (active)
Nc1nc([O-])c2c(CCc3ccc(C(=O)N[C@@H](CCC(=O)[O-])C(=O)[O-])cc3)c[nH]c2n1.[Na+].[Na+] [Pemetrexed disodium],–,1.05 (inactive),0.818 (inactive),0.881 (inactive)
Cl.N=C1CCCN1Cc1[nH]c(=O)[nH]c(=O)c1Cl.O=c1[nH]c(=O)n([C@H]2C[C@H](O)[C@@H](CO)O2)cc1C(F)(F)F.O=c1[nH]c(=O)n([C@H]2C[C@H](O)[C@@H](CO)O2)cc1C(F)(F)F,–,0.967 (inactive),1.23 (inactive),1.1 (inactive)
